# Source: PubChem (National Center for Advancing Translational Sciences (NCATS))
# POLB inh: blocks human DNA polymerase beta activity. P06746. Pol beta primer extension/strand displacement, fluorescence kinetic. Potency, µM (highest dose often 114 µM), hits mostly inhibitors. hit rate 1.3% among 340,000
#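 Pol beta (10 nM) and compounds were preincubated 15 min at room temperature, then 50 nM substrate (final) started primer extension/strand displacement. Reads were taken at 0 and 10 min; concentration-response data were fitted to a four-parameter Hill equation.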
# Pol kappa inh-1: blocks human DNA polymerase kappa activity | Q9UBT6 | purified Pol kappa, fluorescent DNA synthesis assay, 10 min | Potency, µM (highest dose often 107 µM), most hits filed as inhibitors | hit rate 0.53% among 400,000
#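 Here, compound and 10 nM enzyme are combined for 15 min at room temperature; adding 50 nM substrate (final) starts DNA synthesis, tracked by fluorescence at 0 and 10 min against buffer-only wells.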
# Pol iota inh: DNA polymerase iota (human) inhibition; Pol iota fluorescent replication assay, 10 min; Potency, µM (highest dose often 115 µM), actives largely listed as inhibitors; hit rate 1% among 390,000
#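 Fluorescent replication assay read twice, at 0 min and 10 min after adding 50 nM (final) substrate. Enzyme (10 nM) and compounds were first incubated 15 min at room temperature; enzyme-free buffer wells were negative controls.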
# WRN helicase inh: inhibitors of human WRN helicase | WRN helicase unwinding, fluorescent forked duplex, kinetic | hit rate 0.46% among 360,000 | Potency, µM (top dose mostly 114 µM), hits mostly inhibitors; further: nearly all actives have a fitted effect of over 55% in size
#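 Fluorescence dequenching readout, ex 525 nm/em 598 nm, kinetic mode: forked duplex DNA (100 nM final) with adjacent fluorophore and quencher unwound by WRN (20 nM final) with 2 mM ATP. Compound preincubation 15 min, room temperature.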
# Pol eta inh-1: blocks human DNA polymerase eta activity; recombinant Pol eta, fluorescent DNA replication assay; hit rate 1.2% among 390,000; Q9Y253; Potency, µM (titrated, usually from 114 µM), hits mostly inhibitors
#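 Pol eta at 10 nM preincubated with compounds 15 min at room temperature; reaction started with fluorescent substrate (50 nM final) and read kinetically at 0 and 10 min.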
# FEN1 inh: human FEN1 inhibition. Recombinant FEN1 flap cleavage, fluorescence, 15 min. Potency, µM (doses to about 114 µM), usual class: inhibitors. hit rate 0.35% among 390,000. AID 588795; further: nearly all actives have a fitted effect of over 65% in size
# Target sequence (P39748 whole entry, looked up): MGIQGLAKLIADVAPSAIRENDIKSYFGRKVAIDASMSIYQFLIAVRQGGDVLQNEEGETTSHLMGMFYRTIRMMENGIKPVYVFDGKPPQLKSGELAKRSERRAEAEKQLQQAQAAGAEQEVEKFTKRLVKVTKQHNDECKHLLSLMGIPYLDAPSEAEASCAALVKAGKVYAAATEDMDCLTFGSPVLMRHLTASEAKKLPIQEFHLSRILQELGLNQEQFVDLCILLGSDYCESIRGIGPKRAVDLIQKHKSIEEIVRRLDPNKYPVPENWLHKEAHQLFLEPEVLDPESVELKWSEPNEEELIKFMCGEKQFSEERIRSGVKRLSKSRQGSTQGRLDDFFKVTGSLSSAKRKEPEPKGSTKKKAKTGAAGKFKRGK
#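 Nuclease activity of 10 nM FEN1 was measured after 15 min of room-temperature exposure to titrated compounds, by adding 50 nM flap substrate and reading plates at 0 and 15 min.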
# Pol iota confirm: Confirm cherry-picked inhibitors of human polymerase iota. shares compounds with Pol kappa inh-1. Pol iota primer extension, TAMRA/BHQ fluorescence. Potency, µM, usual class: inhibitors. hit rate 77% among 1,500. AID 720496
# GALK inh confirm: confirmation of human galactokinase (GALK) inhibitors. AID 2015. Potency, µM (doses to about 115 µM), hits mostly inhibitors. shares compounds with Pol eta inh-1. hit rate 70% among 150. purified GALK, Kinase-Glo ATP depletion luminescence
# GALK redox cs: generates H2O2 by redox cycling, flagging GALK artifacts; shares compounds with Pol eta inh-1; AID 2035; Phenol red-HRP H2O2 redox cycling, absorbance 600 nm; Potency, µM (highest dose often 115 µM), hits mostly inhibitors; hit rate 40% among 150
# HEK293 viability: reduces HEK-293 cell viability in GALK counter-screen | shares compounds with Pol eta inh-1 | HEK-293 viability, ATP luminescence (CellTiter-Glo), 24/48 h | Potency, µM (titrated, usually from 46.1 µM), hits mostly inhibitors | hit rate 10% among 170
# Pol kappa inh-2: confirmation of human DNA polymerase kappa inhibitors; Potency, µM, usual class: inhibitors; hit rate 76% among 920; purified Pol-kappa, fluorescent strand-displacement substrate; shares compounds with Pol eta inh-1
# Pol eta inh-2: Pol eta (human) inhibition, cherry-pick confirmation; shares compounds with Pol eta inh-1; Pol eta primer extension, TAMRA/BHQ fluorescence, 10 min; Potency, µM, most hits filed as inhibitors; hit rate 64% among 2,600; AID 720502
# Hits are given with their value; n = inactive; u = inconclusive; x = no result given; [ ] = dose if it differs, or a comment. Sampled rows, rich in hits. Any-hit rate of the full collection: about 2.4%. The call rests on the fitted dose curve; in most records, active means well fitted curve in the direction sought with a large enough effect; inconclusive means small, poorly fitted or top-dose-only effect, or another doubt; inactive means no such curve, though single readings can be large; an effect the other way counts as inactive or inconclusive.
SMILES,POLB inh,Pol kappa inh-1,Pol iota inh,WRN helicase inh,Pol eta inh-1,FEN1 inh,Pol iota confirm,Pol kappa inh-2,Pol eta inh-2,others
Cc1ccccc1N=C1NC(=O)/C(=C/c2cccn2-c2cccc(C(=O)O)c2)S1,10µM,79.4µM,20µM,u,17.8µM,n,42.3,26.7,26.9,
Cc1cc(/C=C(\C#N)C(=O)NCc2ccco2)c(C)n1-c1ccc(C(=O)O)cc1,u,u,40µM,n,20µM,n,67,x,27,
COc1ccccc1NS(=O)(=O)c1ccc(N/N=C/c2ccccc2OCC(=O)O)c([N+](=O)[O-])c1,n,n,u,n,u,u,x,x,x,
CCC(C)(C)C1CCc2c(sc(NC(=O)c3ccccc3C(=O)O)c2C#N)C1 (stereo not drawn),n,n,n,n,u,n,x,u,x,
O=C(O)c1ccc(N2C(=O)/C(=C/c3ccc(-c4ccc([N+](=O)[O-])cc4)o3)C=C2c2ccccc2)cc1,10µM,u,u,56µM,3.5µM,u,8.4,x,7.6,
c1coc(CNc2ncnc3c2nc2n3CCCC2)c1,x,n,n,x,x,n,x,x,x,
Cc1ccc(S(=O)(=O)N2[C@@H](c3ccc(Cl)cc3)C(C(=O)O)=CC[C@H]2c2ccc(C(C)C)cc2)cc1,x,n,n,n,u,n,60,42,85,
COc1cc2cc(Oc3ccc4ccc(=O)oc4c3)c(=O)oc2cc1OC(C)=O,n,n,n,n,u,n,x,x,x,
O=C(N/N=C/c1cc(Br)c(Br)o1)c1ccc2c(c1)OCCO2,8.9µM,u,u,u,13µM,n,u,x,30,
CCCN1CNc2c(c(=O)[nH]c(=S)n2CCc2ccc(OCC)c(OCC)c2)C1,x,n,n,x,x,n,x,x,x,
CC1Cc2ccccc2C[N+]1(C)CC(=O)c1ccc(I)cc1 (stereo not drawn),x,n,n,x,x,n,x,x,x,
CCc1ccc(-c2nc3c(=O)n(C)c(=O)nc-3n(CC)n2)cc1,x,n,n,x,x,n,2.1,x,1.5,
CCNc1nc(C#N)nc(NCC)n1,x,n,n,x,x,n,x,x,x,
Cc1cc(C)c(NC(=O)Cn2c(=O)n(Cc3ccc(C(=O)NCc4ccco4)cc3)c(=O)c3sccc32)c(C)c1,1.1µM,u,u,x,u,n,47,x,67,
CCOC(=O)C1=C(COC(=O)/C=C/c2ccco2)NC(=O)NC1C (stereo not drawn),x,50.1µM,14.1µM,u,11.2µM,n,18.9,x,26.9,
O=C(Nc1ccc(S(=O)(=O)Nc2nccs2)cc1)c1nn(-c2ccc(F)cc2)ccc1=O,u,89µM,35µM,50µM,20µM,u,67,x,43,
O=C1C=C(NCc2ccccc2)c2ccccc2C1=O,u,n,1µM,u,5.62µM,u,42.3,x,84.9,GALK inh confirm=21.1µM;GALK redox cs=16.8µM;HEK293 viability=u
CCOc1ccc2[nH]c(=O)c(C(c3nnnn3Cc3ccco3)N3CCN(C)CC3)cc2c1 (stereo not drawn),n,n,n,n,n,n,x,x,x,GALK inh confirm=n;GALK redox cs=n;HEK293 viability=n
